# SSB-PriA inh = inhibitors of Klebsiella pneumoniae PriA binding to SSB C-terminal tail, primary screen, biochemical, AlphaScreen. PriA–SSB C-terminal tail interaction (Klebsiella pneumoniae). AlphaScreen SSBct-PriA binding, biotinylated peptide. inhibition, % at 33 µM. 0.6% of 430,000 active; in the data active = inhibition mostly above about 37%, no sharp cut-off; inactive = mostly below about 20%;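 note: plate controls were negative control peptide for no effect and reference peptide for full effect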
# BoNT-A LC inh2 = BoNT/A light chain protease inhibitors, primary screen, biochemical, flow cytometry, MLPCN library | Botulinum neurotoxin type A light chain protease (Clostridium botulinum A str. ATCC 3502) | multiplex microsphere protease substrate cleavage | inhibition, % at 10 µM | 0.17% of 360,000 active | AID 588499, 2011; in the data active = inhibition above about 30%; inconclusive = no clear call, values can overlap the other calls; note: plate controls were buffer without enzyme for full effect and enzyme alone for no effect
# BoNT-F LC inh = BoNT/F light chain protease inhibitors, primary screen, biochemical, flow cytometry, MLPCN library; Botulinum neurotoxin type F light chain protease (Clostridium botulinum); Multiplex microsphere protease cleavage assay; inhibition, % at 10 µM; 0.22% of 360,000 active; in the data active = inhibition above about 35%, passing the limit was not always enough; inconclusive = no clear call, values can overlap the other calls; note: plate controls were buffer without enzyme for full effect and enzyme alone for no effect
# Anthrax LF inh2 = Bacillus anthracis LF protease inhibitors, primary screen, biochemical, multiplex microsphere, MLPCN library; multiplex microsphere protease cleavage assay; inhibition, % at 10 µM; 0.12% of 360,000 active; in the data active = inhibition above about 30%; inconclusive = no clear call, values can overlap the other calls; note: plate controls were buffer without enzyme for full effect and enzyme alone for no effect
# Target sequence (P15917 whole entry, looked up): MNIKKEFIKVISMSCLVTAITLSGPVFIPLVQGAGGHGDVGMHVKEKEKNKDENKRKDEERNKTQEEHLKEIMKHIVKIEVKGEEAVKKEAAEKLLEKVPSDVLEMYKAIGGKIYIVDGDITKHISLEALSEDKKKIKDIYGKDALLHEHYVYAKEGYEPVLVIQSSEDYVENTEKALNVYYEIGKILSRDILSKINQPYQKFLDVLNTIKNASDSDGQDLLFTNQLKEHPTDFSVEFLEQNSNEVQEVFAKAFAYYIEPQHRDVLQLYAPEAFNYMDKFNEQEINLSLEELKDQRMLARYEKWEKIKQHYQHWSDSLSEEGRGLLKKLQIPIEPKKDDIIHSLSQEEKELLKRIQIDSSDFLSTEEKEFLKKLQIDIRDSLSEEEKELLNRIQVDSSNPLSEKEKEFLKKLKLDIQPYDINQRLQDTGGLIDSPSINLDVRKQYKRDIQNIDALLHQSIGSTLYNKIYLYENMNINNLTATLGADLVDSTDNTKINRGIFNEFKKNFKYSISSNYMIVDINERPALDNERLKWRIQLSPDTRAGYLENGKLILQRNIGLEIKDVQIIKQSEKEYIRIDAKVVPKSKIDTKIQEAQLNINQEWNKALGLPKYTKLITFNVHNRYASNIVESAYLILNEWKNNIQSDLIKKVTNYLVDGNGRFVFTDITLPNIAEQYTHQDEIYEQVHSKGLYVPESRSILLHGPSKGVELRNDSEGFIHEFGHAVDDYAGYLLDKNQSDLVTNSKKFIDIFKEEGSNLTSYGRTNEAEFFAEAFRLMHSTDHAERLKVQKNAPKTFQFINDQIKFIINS
# Autofluor counter = compound fluorescence in toxin protease inhibitor counterscreen. compound autofluorescence counterscreen, microsphere flow cytometry; hits give high values. fluorescence intensity (no concentration beside the values). 3.1% of 360,000 active. AID 624483; in the data active = fluorescence intensity above about 16000; inconclusive = no clear call, values can overlap the other calls
# BoNT-A LC CP1 = BoNT/A light chain protease inhibitors, confirmation, biochemical, flow cytometry, cherry pick 1; shares compounds with BoNT-F LC inh; multiplex microsphere protease assay; inhibition, % at 10 µM; 3% of 720 active; AID 602139, 2011; in the data active = inhibition above about 32%
# BoNTF LC inh 1 = BoNT/F light chain protease inhibitors, confirmation, biochemical, flow cytometry, cherry pick 1; shares compounds with BoNT-F LC inh; multiplex microsphere protease cleavage assay; inhibition, % at 10 µM; 720 tested, under 10 active
# LF protease CP1 = Bacillus anthracis LF protease inhibitors, confirmation, biochemical, multiplex microsphere, cherry pick 1; shares compounds with BoNT-F LC inh; inhibition, % at 10 µM; 720 tested, under 10 active; multiplex microsphere protease cleavage assay
# Active calls of the source: *; u = inconclusive; x = no result shown; ! = a repeat was not active. In the library only some 3.1% were active in any assay of this set; here they are far more common. Unless noted, the rule behind the calls is not given here.
SMILES,SSB-PriA inh,BoNT-A LC inh2,BoNT-F LC inh,Anthrax LF inh2,Autofluor counter,BoNT-A LC CP1,BoNTF LC inh 1,LF protease CP1
Cc1cccc(NC(=S)NC(=O)Cc2ccccc2)c1C,-5,0,u,-9,2893,x,x,x
CC(C)c1ccc2nc3sc(C(=O)N4CCc5ccccc5C4)c(N)c3cc2c1,0,21,23,18,8548,4,-1,4
COC(=O)[C@H](Cc1ccccc1)NC(=O)NCc1ccccc1,-12,x,x,x,x,x,x,x
Cc1csc(NC(=O)CSc2nnc(CCNC(=O)c3ccc(Cl)c(Cl)c3)n2C)n1,-8,0,0,3,9778,x,x,x
CCC1(C)Cc2c(C#N)c(SC)nc(N3CCOCC3)c2CO1 (stereo not given),-17,0,u,32*,3640,1,-1,1
Cc1c(NC(=O)c2cccc(NC(=O)Cc3ccc(F)cc3)c2)c(=O)n(-c2ccccc2)n1C,-17,-2,2,44*,u,-2,-10,-3
CCC1(C)Cc2c(sc3c2c2ncnn2c2nnc(SCC(=O)NCc4ccco4)n32)CO1 (stereo not given),-19,0,-12,2,4889,x,x,x
S=C(Nc1ccc2nc(-c3ccccn3)c(-c3ccccn3)nc2c1)N1CCCCC1,-10,33*,8,9,2750,3,-3,0
Cc1nn(C)cc1NC(=O)c1cc2nc(-c3ccco3)cc(C(F)(F)F)n2n1,-10,1,-7,0,3878,-1,6,0
Cc1ccccc1Cc1c(C)nc2nc(SCC(=O)NCc3ccco3)nn2c1C,-4,2,8,-9,9154,x,x,x
COCCN(C(=O)c1ccccc1)c1nnc(-c2cccnc2)s1,-12,2,36*,5,4193,1,-2,1
COc1ccc(C(=O)NCc2c(C)oc(C)c2C(=O)O)cc1,0,1,36*,-4,3063,x,x,x
COc1ccc(CNC(=O)CN(C(=O)CCC(=O)Nc2ccccn2)c2cc(C)ccc2C)cc1,-5,-2,-7,32*,3145,1,-4,5
N#C/C(=C\C=C\c1ccccc1)c1nc(-c2ccc3c(c2)OCO3)cs1,-22,52*,10,21,3363,x,x,x
COc1ccc(CCNC(=O)CN2C(=O)c3cccc4cccc(c34)C2=O)cc1OC,-11,1,4,-1,2258,x,x,x
O=C(Oc1c(-c2ccccc2)c(=O)n2c3c(cccc13)CC2)c1ccc(F)cc1,-6,u,u,37*,4267,2,2,2
Cc1ccc(C(=O)Nc2ccc(O)cc2C(=O)O)cc1,-5,4,33,2,8453,3,1,-4
CCOC(=O)c1cnc(SC2CC(=O)N(c3cccc(OC)c3)C2=O)nc1N (stereo not given),-11,2,34,2,3383,2,-4,-1
CC(C)(O)c1nc2ccccc2n1Cc1ccc(F)cc1,-12,x,x,x,x,x,x,x
COc1ccccc1Cc1c(-c2ccc(OC)c(OC)c2)nc2cc(C)c(Br)c(C)n12,x,2,-1,-16,4221,x,x,x
Cc1nccn1-c1ccc(N2CCN(C(=O)CCn3ccc(=O)[nH]c3=O)CC2)nn1,-22,x,x,x,x,x,x,x
CCC(C)(C)n1nnnc1C(c1cc2cccc(C)c2[nH]c1=O)N1CCCC1 (stereo not given),13,u,4,3,23337*,0,0,-4
O=C(NCC1CCCO1)C1CCCN(Cc2cnn(-c3ccccc3)c2-n2cccc2)C1 (stereo not given),-8,0,3,0,2832,x,x,x
COCC(=O)NC1CCN(CC(=O)Nc2ccccc2[N+](=O)[O-])CC1,5,0,-2,2,2604,x,x,x
COc1ccc(NC(=O)Nc2nc(-c3ccc4c(c3)OCO4)cs2)cc1,0,x,x,x,x,x,x,x
SMILES,SSB-PriA inh,BoNT-A LC inh2,BoNT-F LC inh,Anthrax LF inh2,Autofluor counter,BoNT-A LC CP1,BoNTF LC inh 1,LF protease CP1
CC(=O)NCc1ccc2[nH]c(C)cc2c1,-4,2,-8,-10,5001,0,-1,-4
Cn1c(=O)n(CC(=O)N2CCC3(CC2)OCCO3)c(=O)c2ccccc21,4,0,3,1,2120,x,x,x
COc1cc(OC)cc(C(=O)NCc2ccc3c(c2)cc(C)n3C)c1,25,73*,-82,-47,2199,1,-1,-4
O=C(NCCC(CCO)c1ccccc1)C(=O)Nc1cccc(N2CCCC2=O)c1 (stereo not given),-12,x,x,x,x,x,x,x
Cc1ccc(S(=O)(=O)N2CCCC2NC(=O)NNC(=O)c2ccncc2)cc1 (stereo not given),3,x,x,x,x,x,x,x
Cc1c(C(=O)OCC(=O)N2CC(=O)Nc3ccccc32)oc2ccccc12,2,0,1,-3,4076,x,x,x
COc1ccc(C=Nn2cnc3c([nH]c4ccccc43)c2=O)cc1CO,-5,x,x,x,x,x,x,x
C=CCOc1c(Br)cc(CNCCCN2CCOCC2)cc1OC,-26,0,-3,45*,2985,0,-6,-1
O=C(Cc1ccc(Cl)cc1)NC1CCCCCC1,-13,-3,40*,12,3892,0,-4,-3
O=C(c1cc([N+](=O)[O-])cc([N+](=O)[O-])c1)N1CCSC1c1ccco1 (stereo not given),8,x,x,x,x,x,x,x
N#Cc1nc(-c2ccccc2F)oc1NCCc1ccccc1,33,u,42*,2,10751,-3,-2,-4
COc1ccc(NS(=O)(=O)c2cccc(C(=O)Nc3ccccc3C(=O)O)c2)cc1,2,-1,u,3,4460,-1,-2,4
Fc1cccc(C2NC(=S)NC3=C2N2CCC3CC2)c1 (stereo not given),-6,-2,-3,-4,17015*,x,x,x
Cc1cc(=O)[nH]c(SCc2cccc(Br)c2)n1,-6,1,3,-1,2170,x,x,x
Nc1cc(=O)[nH]c(SCC(=O)Nc2ccccc2)n1,-7,x,x,x,x,x,x,x
CON=Cc1ccc(Sc2ccccc2)c([N+](=O)[O-])c1,55*,x,x,x,x,x,x,x
CCCCOc1ccc(C(=O)N2CCN(c3ccc(N4CCOCC4)nn3)CC2)cc1,-5,8,59*,23,u,1,-3,2
COc1ccccc1C(=O)NCCn1ccc2ccccc21,8,96*,36*,59*,9297,2,2,-1
COc1ccc2c(c1)CCCN2S(=O)(=O)c1ccc(Cl)cc1,-55,1,-8,37*,3742,0,-11,-3
Cc1ccc(NC(=O)NC2CCCCCCC2)cc1C,-15,1,5,1,4484,x,x,x
COc1ccc(CNC(=O)CSc2nnc(NC(=O)C3CC3)s2)cc1,0,0,35*,-2,3716,0,0,0
Nc1nc(SCC(=O)Nc2ccccc2Cl)ncc1S(=O)(=O)c1ccccc1,-1,x,x,x,x,x,x,x
O=c1c2c(-c3ccccc3)csc2nc2c3ccccc3c(NCCN3CCOCC3)nn12,-27,32*,2,5,4402,7,-8,2
O=C(NCCn1ccc(-c2ccsc2)n1)c1cnc2ccccc2n1,-4,x,x,x,x,x,x,x
CC(C)NC(=O)[C@H]1N2C(=O)c3ccccc3C2SC1(C)C (stereo not given in full),4,4,36*,4,3866,0,-3,-3

# Compound activity (PubChem)
